Screens deposited in PubChem by National Center for Advancing Translational Sciences (NCATS).
Pol kappa inh – inhibitors of human DNA polymerase kappa | Q9UBT6 | purified Pol kappa, fluorescent DNA synthesis assay, 10 min | Potency, µM (titrated, usually from 107 µM), most hits filed as inhibitors | 400,000 compounds, 0.53% hits | AID 588579
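Kinetic fluorescence readout at 0 and 10 min followed reaction start with substrate at 50 nM final. Beforehand, enzyme (10 nM Pol kappa) stood 15 min with compound at room temperature; buffer-only wells were negative controls.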
Pol iota inh – DNA polymerase iota (human) inhibition | 390,000 compounds, 1% hits | AID 588590 | Potency, µM (titrated, usually from 115 µM), usual class: inhibitors | Pol iota fluorescent replication assay, 10 min
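Fluorescent replication assay read twice, at 0 min and 10 min after adding 50 nM (final) substrate. Enzyme (10 nM) and compounds were first incubated 15 min at room temperature; enzyme-free buffer wells were negative controls.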
GLS inh – inhibitors of human glutaminase (GLS); GLS enzymatic activity, qHTS titration; Potency, µM (series often up to 45.5 µM), usual class: inhibitors; 410,000 compounds, 0.21% hits
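Two-point fluorescence kinetic (t0, 30 min RT) for hKGA; glutamate detected via glutamate oxidase–HRP–Amplex Red. Substrate: 1 mM L-glutamine solution; buffer 45 mM KH2PO4, pH 8.2.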
Pol eta inh – blocks human DNA polymerase eta activity; Q9Y253; recombinant Pol eta, fluorescent DNA replication assay; Potency, µM (series often up to 114 µM), hits mostly inhibitors; 390,000 compounds, 1.2% hits; AID 588591
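Fluorescent replication assay: 50 nM final substrate added after a 15 min room-temperature compound preincubation with 10 nM enzyme. Signal taken at 0 min and again at 10 min.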
POLB inh – blocks human DNA polymerase beta activity. P06746. Pol beta primer extension/strand displacement, fluorescence kinetic. Potency, µM (top dose mostly 114 µM), usual class: inhibitors. 340,000 compounds, 1.3% hits
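Homogeneous kinetic assay of primer extension and strand displacement by 10 nM Pol beta, preincubated 15 min at room temperature with compound before 50 nM substrate (final) was added. Read at 0 and 10 min; four-parameter Hill fit.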
GCN5L2 inh – inhibitors of human GCN5L2 histone acetyltransferase. GCN5L2 HAT assay, ThioGlo1 CoA-SH fluorescence. 390,000 compounds, 0.21% hits. Potency, µM (doses to about 58.9 µM), actives largely listed as inhibitors
Target sequence (Q92830 whole entry, looked up): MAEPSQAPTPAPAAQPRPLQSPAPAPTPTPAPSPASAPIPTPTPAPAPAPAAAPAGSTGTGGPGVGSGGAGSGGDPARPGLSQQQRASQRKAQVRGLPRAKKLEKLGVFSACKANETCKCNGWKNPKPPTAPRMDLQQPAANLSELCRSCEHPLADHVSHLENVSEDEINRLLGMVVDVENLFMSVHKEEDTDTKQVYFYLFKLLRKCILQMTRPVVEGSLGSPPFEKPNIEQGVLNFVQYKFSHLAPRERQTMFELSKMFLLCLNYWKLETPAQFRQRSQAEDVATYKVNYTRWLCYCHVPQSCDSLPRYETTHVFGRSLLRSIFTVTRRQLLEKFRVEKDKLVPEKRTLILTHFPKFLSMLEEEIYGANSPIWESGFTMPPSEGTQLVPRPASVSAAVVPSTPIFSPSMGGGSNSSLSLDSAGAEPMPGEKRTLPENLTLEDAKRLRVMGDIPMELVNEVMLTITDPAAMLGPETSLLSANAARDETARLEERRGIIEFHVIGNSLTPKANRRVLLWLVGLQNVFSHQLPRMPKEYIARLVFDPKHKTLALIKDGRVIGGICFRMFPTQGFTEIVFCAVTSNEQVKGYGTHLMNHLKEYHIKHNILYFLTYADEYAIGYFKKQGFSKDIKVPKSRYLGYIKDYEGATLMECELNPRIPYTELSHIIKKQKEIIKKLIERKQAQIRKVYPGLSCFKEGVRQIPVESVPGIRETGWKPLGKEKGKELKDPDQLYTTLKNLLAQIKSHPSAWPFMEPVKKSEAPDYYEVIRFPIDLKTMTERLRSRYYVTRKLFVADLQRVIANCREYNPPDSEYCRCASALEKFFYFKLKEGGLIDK
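ThioGlo1-coupled HAT assay: 20nM GCN5L2, 70uM acetyl-CoA, 75uM H3(1-25) peptide, pH 7.5. Fluorescence read at 340/540nm at start and after 20 min at room temperature.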
A number is an active result; – = inactive; ? = inconclusive; · = no result given; ! = a repeat was not active. An excerpt weighted towards active compounds, which were near 2.4% of everything screened. The call rests on the fitted dose curve; in most records, active means well fitted inhibition curve with a large enough effect; inconclusive means small, poorly fitted or top-dose-only effect, or another doubt; inactive means no such curve, though single readings can be large or run the other way.

SMILES | Pol kappa inh | Pol iota inh | GLS inh | Pol eta inh | POLB inh | GCN5L2 inh
O=C(COC(=O)CCN1C(=O)/C(=C\C=C\c2ccccc2)SC1=S)Nc1cc(F)ccc1F | ? | 25.1µM | – | 31.6µM | ? | –
COc1c(/C=C2\SC(=Nc3ccccc3Cl)NC2=O)cccc1[N+](=O)[O-] | – | – | – | ? | ? | ?
Cc1cc2nc3ccc(N(C)C)cc3nc2cc1N | ? | 6.31µM | – | ? | · | ·
O=C(COC(=O)c1ccc(S(=O)(=O)N2CCCC2)cc1)NCc1ccco1 | ? | 50µM | – | ? | ? | –
COc1ccc(/C=C/C(=O)O)cc1S(=O)(=O)N1CCC(C)CC1 | – | – | – | 79.4µM | – | –
O=C(N/N=C\c1ccc(-c2ccccc2[N+](=O)[O-])o1)C1COc2cc3ccccc3cc2O1 (stereo not given) | – | – | – | – | – | 22.4µM
COc1ccc(/C=N/NC(=O)c2ccc(NC(C)=O)cc2)cc1COc1ccc(F)cc1F | – | 35µM | – | ? | 35µM | –
Cc1ccc(NC(=O)c2ccc3c(=O)n4nc(Nc5ccccc5C)sc4nc3c2)cc1C | – | – | – | – | – | –
O=S(=O)(c1cccs1)N1CCN(c2nc(-c3cccs3)nc3ccccc23)CC1 | – | – | · | · | · | ·
COc1cccc(C(=O)Nc2cc(-c3cn4cccnc4n3)ccc2C)c1OC | – | – | – | – | – | –
Cc1cc(C)n(-c2ccc(Oc3ccccc3)c(S(=O)(=O)O)c2)n1 | – | – | – | 50µM | ? | –
CCOc1ccc(C2CC(=O)Nc3nc(SCc4ccccc4C)[nH]c(=O)c32)cc1OC (stereo not given) | – | – | – | – | – | –
O=C(Nc1cccc(-c2nc3cccnc3s2)c1)C1c2ccccc2Oc2ccccc21 | – | – | ? | 8.91µM | – | –
CCOc1ccc2ncc3c(-c4ccc(C)cc4)nn(-c4cccc(F)c4)c3c2c1 | – | – | – | – | – | –
Nc1nc(SCC(=O)N2N=C3/C(=C\c4ccco4)CCCC3C2c2ccco2)n[nH]1 (stereo not given) | – | 40µM | – | ? | · | ·
COc1ccc(CNC(=O)C2CCCN(c3nnc(C)c4c(C)n(-c5ccc(C)cc5)nc34)C2)cc1 (stereo not given) | – | – | ? | ? | – | –
CC(=O)OCC1=C(C(=O)O)N2C(=O)C(NC(=O)Cc3ccccc3)C2SC1 (stereo not given) | 45µM | 50µM | ? | · | · | –
CCOc1cc(C2Nc3cccc4cccc(c34)N2)ccc1O | – | ? | – | 79µM | – | –
Cc1ccc(S(=O)(=O)/N=C(\N)Nc2nc(C)c3ccccc3n2)cc1 | – | – | – | ? | – | –
COc1ccc(OCC(=O)Nc2ccc3c(c2)nc(CCn2ccccc2=O)n3C)cc1 | – | 56µM | – | – | ? | –
CC(/C=N/NC(=O)Cc1cccn1C)=C\c1ccco1 | ? | 44.7µM | – | ? | ? | ?
CCC(=O)NC(=S)NNC(=O)c1ccccc1[N+](=O)[O-] | – | – | – | – | – | 25µM
O=C(O[C@H]1[C@H](Cc2ccccc2)NS(=O)(=O)[C@H]2CC3C=C[C@]12O3)c1ccc(Br)cc1 | – | – | · | · | · | ·
CCCN1CN=C(Nc2nc3ccccc3o2)NC1 | – | – | – | – | – | –
Cc1ccc2nc3c(c(C(=O)O)c2c1)CCC3 | – | ? | ? | 32µM | 45µM | –
SMILES | Pol kappa inh | Pol iota inh | GLS inh | Pol eta inh | POLB inh | GCN5L2 inh
O=C(COC(=O)c1ccccc1Oc1ccccc1)Nc1ccc(Br)cc1 | – | – | · | · | · | ·
CC1(C(=O)O)CCC2(C)CCC3(C)C(=CC(=O)[C@@H]4C5(C)CC[C@H](O[C@H]6O[C@H](C(=O)O)C(O)C(O)[C@H]6O[C@@H]6O[C@H](C(=O)O)C(O)C(O)C6O)C(C)(C)[C@@H]5CCC43C)[C@@H]2C1 (stereo not given in full) | · | · | 14µM | · | · | ·
CO[C@@H]1[C@@H]([C@H](C)[C@@H]2O[C@@]3(CC[C@@](C)([C@H]4CC[C@@](C)([C@H]5O[C@H]([C@H]6O[C@](C)(O)[C@H](C)C[C@@H]6C)C[C@H]5O[C@H]5C[C@@H](OC)[C@H](OC)[C@@H](C)O5)O4)O3)C[C@@H](O)[C@@H]2C)O[C@@](O)(CC(=O)O)[C@H](C)[C@H]1OC | · | · | – | · | · | ·
O=c1oc(-c2ccc(O)c(O)c2)cc2cccc(O)c12 | ? | ? | ? | 35µM | · | –
Nc1nc2c(c(=O)[nH]1)CN(Cc1ccccc1)CC2 | – | – | – | – | · | –
O=C(COC(=O)c1ccc(Br)o1)NCc1ccco1 | ? | 50µM | – | 10µM | · | ·
O=C(O)C1Nc2c(Cl)cc(Cl)cc2C2C=CCC12 (stereo not given) | 8.91µM | 3.98µM | 7.94µM | 2.82µM | ? | 3.55µM
O=C(CCCn1c(SCC(=O)NC2CCCCC2)nc2ccccc2c1=O)NCC1CCCO1 (stereo not given) | – | – | – | – | – | –
O=C(COC(=O)/C=C/c1ccc(Br)o1)NC1CCCCC1 | 79.4µM | 22.4µM | ? | ? | · | –
CC(NC(=O)COC(=O)c1ccc([N+](=O)[O-])s1)c1ccccc1 (stereo not given) | – | ? | – | ? | 16µM | –
O=C(Cc1ccccc1)Nc1ccc(NC(=O)c2ccccc2)nc1 | – | – | – | – | 63µM | –
C#CCOCCOCCOCCNc1nc(N2CCN(C(=O)C(Cc3ccc(O)cc3)n3cc(C(N)CC(C)C)nn3)CC2)nc(N2CCN(C(=O)C(Cc3cc4ccccc4[nH]3)n3cc(C(N)C(C)CC)nn3)CC2)n1 (stereo not given) | · | · | · | · | 50µM | –
COc1cc(C(C)=O)ccc1OCc1cn(CC(=O)c2ccc(O)cc2)nn1 | – | 4.47µM | – | – | · | ·
COc1cc(OC)c(C2CC(=O)N3CN(c4ccccc4)CSC3=C2C#N)cc1OC (stereo not given) | – | – | – | – | – | ?
O=C(NCc1ccccc1Cl)c1ccc(CSCc2ccccc2Cl)o1 | – | – | – | – | – | –
COc1ccccc1NCCC(=O)O | – | – | – | – | – | –
CCOc1ccc(NS(=O)(=O)c2ccc3[nH]cc(C(=O)N(CC)CC)c(=O)c3c2)cc1 | – | ? | – | 20µM | – | –
C/C=C/c1ccc(OCc2cc(=O)n3cc(C)ccc3n2)c(OC)c1 | – | ? | – | – | 35µM | –
Cc1ccccc1NC(=O)Cn1c(=O)n(CCC(=O)NCc2ccc3c(c2)OCO3)c(=O)c2sccc21 | – | – | – | – | 50.1µM | –
Cc1oc2ccc(O)c(CN(C)Cc3ccccc3)c2c1C(=O)Nc1ccccc1 | – | – | – | – | – | –
Cc1ccc(C(=O)Nc2cc(-c3nc4ncccc4o3)ccc2C)c(C)c1 | – | – | – | 79µM | – | –
CCOc1ccccc1N1CCN(CC(=O)N(C2CCCC2)C2CCS(=O)(=O)C2)CC1 (stereo not given) | – | – | – | – | · | –
O=C(CSc1nc(NS(=O)(=O)c2ccccc2)cc(=O)[nH]1)Nc1ccc(F)cc1 | 50.1µM | 17.8µM | – | ? | 25.1µM | ?
CC(=O)c1ccc(OCc2cn(CC(=O)c3ccc(O)cc3)nn2)c(C)c1 | · | · | – | – | · | ·
CO/N=C(/C(=O)NC1C(=O)N2C(C(=O)O)=C(COC(N)=O)CSC12)c1ccco1 (stereo not given) | 35µM | · | · | · | · | –
CCc1ccccc1Nc1cc(C(=O)NCc2ccc(C)cc2)c2ccccc2n1 | – | – | – | – | – | –
CCCc1cc(C(=O)N2CCN(C(c3ccccc3)c3ccccc3)CC2)no1 | 89.1µM | ? | – | ? | – | –
O=S(=O)(NCc1cccs1)c1cccc2cccnc12 | – | – | – | – | – | 4µM
